Measured values taken from PubChem BioAssay (NCATS).
Records with an inconclusive call do not appear. A call without a number means that no potency is given here. Activity calls are given as the source filed them. The call rests on the fitted dose curve; in most records, active means well fitted curve in the direction sought with a large enough effect; inconclusive means small, poorly fitted or top-dose-only effect, or another doubt; inactive means no such curve, though single readings can be large; an effect the other way counts as inactive or inconclusive.

Experiments:
[1] = biological target: Phospholipid hydroperoxide glutathione peroxidase GPX4 (Homo sapiens) (UniProt P36969); test: Primary qHTS Assay for Inhibitors of Recombinant Selenoprotein Glutathione Peroxidase 4 (GPX4) (AID 1845192); further: nearly all actives have a fitted effect of over 65% in size
Procedure, shortened: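 NADPH consumption, followed by fluorescence at 340/450 nm between 0 and 15 min, reports GPX4 activity via coupled glutathione reductase (100 nM). Enzyme 200 nM was pre-exposed to compound 30 min; 0.5 mM cumene hydroperoxide and 1 mM GSH served as substrates.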

[2] = Quantitative High-Throughput drug screen in 47 multiple myeloma cell lines against the NCATS MIPE library collection: Karpas620_DSMZ cell viability assay (AID 1918959); further: nearly all actives have a fitted effect of over 30% in size; further: potency means the concentration at half of the fitted maximal effect
Procedure, shortened: (§1)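 Primary qHTS used for cherry-picking: cells at 500/well, library compounds for 48 h (37C, 5% CO2), luminescent ATP assay.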

[3] = Quantitative High-Throughput drug screen in 47 multiple myeloma cell lines against the NCATS MIPE library collection: FR4_PLB cell viability assay (AID 1918924; further: nearly all actives have a fitted effect of over 35% in size; further: potency means the concentration at half of the fitted maximal effect)
Procedure, shortened: as §1

[4] = Quantitative High-Throughput drug screen in 47 multiple myeloma cell lines against the NCATS MIPE library collection: Delta47_JCRB cell viability assay (AID 1918925; further: nearly all actives have a fitted effect of over 45% in size; further: potency means the concentration at half of the fitted maximal effect)
Procedure, shortened: (§2)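 Myeloma cell lines, 500 cells per well, exposed to MIPE 4.0 library compounds for 48 h at 37C, 5% CO2. Viability from ATP by CellTiter-Glo luminescence; normalised to DMSO (100%) and media-only (0%) wells.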

[5] = Quantitative High-Throughput drug screen in 47 multiple myeloma cell lines against the NCATS MIPE library collection: AMO1_DSMZ cell viability assay (AID 1918927; further: nearly all actives have a fitted effect of over 30% in size; further: potency means the concentration at half of the fitted maximal effect)
Procedure, shortened: as §2

[6] = Quantitative High-Throughput drug screen in 47 multiple myeloma cell lines against the NCATS MIPE library collection: EJM_DSMZ cell viability assay (AID 1918926; further: nearly all actives have a fitted effect of over 30% in size; further: potency means the concentration at half of the fitted maximal effect)
Procedure, shortened: as §2

[7] = Quantitative High-Throughput drug screen in 47 multiple myeloma cell lines against the NCATS MIPE library collection: ARP1_JJKsccF8 cell viability assay (AID 1918928; further: nearly all actives have a fitted effect of over 40% in size; further: potency means the concentration at half of the fitted maximal effect)
Procedure, shortened: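 Myeloma cells, 500 per well, were exposed to MIPE 4.0 drugs by pin transfer for 48 h at 37 °C, 5% CO2. Viability was read as ATP luminescence with CellTiter-Glo, normalised to DMSO-only (100%) and medium-only (0%) wells.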

[8] = biological target: Luciferin 4-monooxygenase (Photinus pyralis) (UniProt P08659); test: Primary firefly luciferase (FLuc) qHTS assay for identification of artifact compounds. (AID 1845220); further: series mostly up to about 54 µM; nearly all actives have a fitted effect of over 60% in size
Procedure, shortened: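 FLuc 10 nM; luciferin 10 uM; ATP 10 uM; Tris-acetate pH 7.6, Mg-acetate 10 mM; 15 min RT preincubation; 5 min reaction; luminescence.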

[9] = Primary fluorescence-based thiol-reactive (MSTI) qHTS assay for identification of artifact compounds. (AID 1845221);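 further: series mostly up to about 54 µM; thiol-reactive compounds lower the probe fluorescence signal; nearly all actives have a fitted effect of over 65% in size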
Procedure, shortened: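 Curve-fitted percent inhibition (4-parameter Hill) derived from fluorescence, Ex 525/Em 598 nm, scaled with Acetyl-MSTI and MSTI; 1 h incubation at room temperature.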

[10] = tested on: Nanoluciferase (engineered Oplophorus gracilirostris luciferase); test: Primary Nanoluciferase (NLuc) qHTS assay for identification of artifact compounds. (AID 1845222);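 further: NLuc secreted into diluted conditioned medium of S16 cells; series mostly up to about 54 µM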
Procedure, shortened: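 NLuc from S16 cell medium (1:55) plus test compounds, 15 min, room temperature. Luminescence after Nano-Glo (1:100) addition, 5 min.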

[11] = Primary redox qHTS assay for identification of artifact compounds. (AID 1845223)
Procedure, shortened: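 Amplex Red (25 uM) and HRP (250 mU/mL) in HBSS, with compounds for 15 min, then 250 uM DTT for 30 min, room temperature, dark. Fluorescence 525/598 nm read; normalized to DMSO and 10 uM DA3003; Hill fit.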

[12] = Quantitative High-Throughput drug screen in 47 multiple myeloma cell lines against the NCATS MIPE library collection: ARD_JJKsccE7 cell viability assay (AID 1918929; further: potency means the concentration at half of the fitted maximal effect)
Procedure, shortened: as §2

Sequence of Phospholipid hydroperoxide glutathione peroxidase GPX4 (Homo sapiens) (P36969 whole entry, looked up): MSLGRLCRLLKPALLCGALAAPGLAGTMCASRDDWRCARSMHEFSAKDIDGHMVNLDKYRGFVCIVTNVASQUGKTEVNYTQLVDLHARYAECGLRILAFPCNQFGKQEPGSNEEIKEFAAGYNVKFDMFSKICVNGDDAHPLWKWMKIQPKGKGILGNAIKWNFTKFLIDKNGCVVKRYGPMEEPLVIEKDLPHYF

COc1ccc(-n2c(C)c([N+](=O)[O-])c3ccc(O)cc32)cc1
Potency [1]: inactive | Potency [2]: inactive

CO[C@@H](C(=O)N1Cc2[nH]nc(NC(=O)c3ccc(N4CCN(C)CC4)cc3)c2C1)c1ccccc1
Potency [1]: inactive | Potency [3]: 23.5 µM (active) | Potency [4]: 6.62 µM (active) | Potency [5]: 4.69 µM (active)

CC(C)(Cc1ccc2ccccc2c1)NC[C@@H](O)COc1cccc(Cl)c1C#N
Potency [1]: inactive | Potency [3]: inactive | Potency [6]: inactive | Potency [5]: inactive | Potency [7]: inactive | Potency [2]: inactive

CN(C)Cc1cccc(N=C(c2ccccc2)c2c(O)[nH]c3cc(C(=O)N(C)C)ccc23)c1
Potency [1]: inactive | Potency [7]: inactive

CN(C)C1CCN(C(=O)c2ccc(NC(=O)Nc3nc(N4CCOCC4)nc(N4CCOCC4)n3)cc2)CC1
Potency [8]: inactive | Potency [9]: inactive | Potency [10]: inactive | outcome [11]: inactive | Potency [3]: 0.0093 µM (active) | Potency [6]: 0.166 µM (active) | Potency [5]: 1.18 µM (active) | Potency [7]: 0.0166 µM (active)

Nc1ncnc2ccccc12
Potency [1]: inactive | Potency [3]: inactive | Potency [7]: inactive | Potency [12]: inactive | Potency [2]: inactive

Cc1ccn(-c2ccc(-c3ncco3)cc2)c(=O)c1-c1ccc2nc(N)ncc2c1
Potency [8]: inactive | Potency [9]: inactive | Potency [10]: inactive | Potency [3]: inactive | Potency [6]: inactive | Potency [5]: 14.8 µM (active) | Potency [7]: inactive

CC(=Cc1ccccc1)C=C1SC(=S)N(CC(=O)O)C1=O
Potency [3]: inactive | Potency [4]: inactive | Potency [6]: inactive | Potency [5]: inactive

COc1ccc(C2CC(c3ccccc3)=NN2c2ccc(S(N)(=O)=O)cc2)cc1 (configuration not stated)
Potency [9]: inactive | Potency [10]: inactive | outcome [11]: inactive | Potency [5]: 11.8 µM (active) | Potency [12]: 23.5 µM (active) | Potency [2]: 16.6 µM (active)

O=c1c(-c2ccc(O)cc2)coc2cc(O)ccc12
Potency [1]: inactive | Potency [3]: inactive | Potency [6]: inactive | Potency [5]: inactive

CCNc1cc(NC2CCC(O)CC2)nc(Nc2ccc3c(ccn3Cc3ccccc3)c2)n1 (configuration not stated)
Potency [1]: inactive | Potency [3]: 26.4 µM (active) | Potency [4]: 18.7 µM (active) | Potency [6]: 18.7 µM (active)

Oc1ccc(C2CCN(c3ccnc4ccccc34)CC2)cc1O
Potency [1]: inactive | Potency [3]: 14.8 µM (active) | Potency [4]: 9.35 µM (active) | Potency [5]: 18.7 µM (active) | Potency [7]: 23.5 µM (active) | Potency [2]: 16.6 µM (active)

O=C(CCCCCCC(=O)Nc1ccccc1)NO
Potency [1]: inactive | Potency [8]: inactive | Potency [10]: inactive | outcome [11]: inactive | Potency [3]: 2.35 µM (active) | Potency [4]: 1.32 µM (active) | Potency [6]: 7.43 µM (active) | Potency [5]: 1.05 µM (active) | Potency [7]: 0.833 µM (active) | Potency [2]: 3.32 µM (active)

CO[C@H]1C(=O)[C@]2(C)[C@@H](OC)C[C@H]3OC[C@@]3(OC(C)=O)[C@H]2[C@H](OC(=O)c2ccccc2)[C@]2(O)C[C@H](OC(=O)[C@H](O)[C@@H](NC(=O)OC(C)(C)C)c3ccccc3)C(C)=C1C2(C)C
Potency [1]: inactive | Potency [3]: inactive | Potency [4]: inactive | Potency [6]: inactive | Potency [7]: inactive

O=C(O)c1cc(O)c2c(c1)C(=O)c1cccc(O)c1C2=O
Potency [1]: inactive | Potency [7]: 34 µM (active)

NC(=O)c1cccc2[nH]c(-c3ccc([C@H]4CCCN4)cc3F)nc12
Potency [9]: inactive | Potency [10]: inactive | outcome [11]: inactive | Potency [3]: inactive | Potency [6]: inactive

CC(C)(C)OC(=O)N[C@H]1CCCCCC=C[C@@H]2C[C@@]2(C(=O)NS(=O)(=O)C2CC2)NC(=O)[C@@H]2C[C@@H](OC(=O)N3Cc4cccc(F)c4C3)CN2C1=O
Potency [8]: inactive | Potency [9]: inactive | Potency [10]: inactive | Potency [3]: inactive | Potency [4]: inactive | Potency [6]: inactive | Potency [5]: inactive | Potency [7]: inactive

O=C1c2ccccc2-[n+]2ccc3c([nH]c4ccccc43)c21
Potency [3]: 1.32 µM (active) | Potency [4]: 1.32 µM (active) | Potency [6]: 1.48 µM (active) | Potency [5]: 5.9 µM (active) | Potency [7]: 2.09 µM (active) | Potency [12]: 7.43 µM (active) | Potency [2]: 3.72 µM (active)

CO[C@H]1C=CO[C@@]2(C)Oc3c(C)c(O)c4c(O)c(c5c(c4c3C2=O)NC2(CCN(CC(C)C)CC2)N=5)=NC(=O)C(C)=CC=C[C@H](C)[C@H](O)[C@@H](C)[C@@H](O)[C@@H](C)[C@H](OC(C)=O)[C@H]1C
Potency [1]: inactive | Potency [8]: inactive | Potency [10]: inactive | outcome [11]: inactive | Potency [4]: inactive

O=C1NC(=O)C(=Cc2ccc3c(c2)OC(F)(F)O3)S1
Potency [3]: inactive

CC(C)(C(=O)NCC(F)(F)C(F)(F)F)C(=O)N[C@@H]1C(=O)Nc2ccccc2-c2ccccc21
Potency [1]: inactive | Potency [3]: inactive | Potency [4]: 20.9 µM (active) | Potency [6]: inactive | Potency [5]: 18.7 µM (active) | Potency [7]: inactive | Potency [2]: 2.35 µM (active)

Cc1cccc(Nc2nc(-c3ccncc3)cs2)c1
Potency [1]: inactive | Potency [10]: inactive | outcome [11]: inactive | Potency [3]: 18.7 µM (active) | Potency [4]: 18.7 µM (active) | Potency [5]: 11.8 µM (active)

COc1ccc2cccc(CCNC(C)=O)c2c1
Potency [1]: inactive | Potency [3]: inactive | Potency [4]: inactive | Potency [6]: inactive | Potency [5]: inactive | Potency [7]: inactive | Potency [2]: inactive

Cc1cnc(C(=O)O)c[n+]1[O-]
Potency [1]: inactive | Potency [3]: inactive | Potency [6]: inactive | Potency [5]: inactive | Potency [12]: inactive | Potency [2]: inactive

CCc1ccc(OCc2ccccc2C(=O)Nc2ccc3nc(C)cc(N)c3c2)cc1
Potency [3]: 8.33 µM (active) | Potency [4]: 1.18 µM (active) | Potency [6]: 7.43 µM (active) | Potency [5]: 3.32 µM (active) | Potency [7]: 7.43 µM (active) | Potency [12]: 2.64 µM (active) | Potency [2]: 1.05 µM (active)

CC1(C)S[C@H]2[C@H](NC(=O)[C@@H](N)c3ccc(O)cc3)C(=O)N2[C@@H]1C(=O)O
Potency [3]: inactive | Potency [4]: inactive | Potency [6]: inactive | Potency [5]: 2.35 µM (active) | Potency [7]: 20.9 µM (active) | Potency [2]: 14.8 µM (active)

Cc1[nH]c(C=C2C(=O)Nc3ccc(S(=O)(=O)Cc4c(Cl)cccc4Cl)cc32)c(C)c1C(=O)N1CCC[C@H]1CN1CCCC1
Potency [3]: 23.5 µM (active) | Potency [4]: 5.9 µM (active) | Potency [5]: 26.4 µM (active) | Potency [7]: 23.5 µM (active) | Potency [12]: 9.35 µM (active)

Cc1nnc(C(C)C)n1C1C[C@H]2CC[C@@H](C1)N2CC[C@H](NC(=O)C1CCC(F)(F)CC1)c1ccccc1 (some centres not stated)
Potency [3]: inactive | Potency [4]: 16.6 µM (active) | Potency [5]: inactive | Potency [7]: inactive

O=C(CCc1ccc(O)cc1)c1c(O)cc(O)cc1O[C@@H]1O[C@H](CO)[C@H](O)[C@H](O)[C@H]1O
Potency [3]: inactive | Potency [4]: inactive | Potency [6]: inactive | Potency [7]: inactive | Potency [12]: inactive | Potency [2]: inactive

O=C1NC(=O)C(=Cc2cccc(C(F)(F)F)c2)S1
Potency [3]: inactive | Potency [6]: 20.9 µM (active)

O=C1c2c(O)cc(O)cc2O[C@H](c2cc(O)c(O)c(O)c2)[C@H]1O
Potency [3]: 26.4 µM (active) | Potency [4]: inactive | Potency [6]: 1.66 µM (active) | Potency [7]: 11.8 µM (active) | Potency [12]: inactive

CCC(=O)O[C@]1(C(=O)CO)CC[C@H]2[C@@H]3CCC4=CC(=O)CC[C@]4(C)[C@@H]3CC[C@@]21C
Potency [3]: inactive | Potency [4]: inactive | Potency [6]: inactive | Potency [5]: inactive | Potency [2]: inactive
